Binding signal data for 1 sequence are collected here from PMC7862700, “An all-to-all approach to the identification of sequence-specific readers for epigenetic DNA modifications on cytosine”.

What all share (experiment): DAPPL (digital affinity profiling via proximity ligation, sequencing); 10 mM Tris-HCl pH 7.5, 50 mM NaCl, 1 mM DTT, 4% glycerol, room temperature, 30 min; GST-TFs on glutathione beads, 16-mer random dsDNA library, 0.1% formaldehyde crosslink after washing; high values mean tight binding
For assay [1], the target named is T1, FLI1 (Homo sapiens, UniProt Q01543 1-452).
T1 sequence: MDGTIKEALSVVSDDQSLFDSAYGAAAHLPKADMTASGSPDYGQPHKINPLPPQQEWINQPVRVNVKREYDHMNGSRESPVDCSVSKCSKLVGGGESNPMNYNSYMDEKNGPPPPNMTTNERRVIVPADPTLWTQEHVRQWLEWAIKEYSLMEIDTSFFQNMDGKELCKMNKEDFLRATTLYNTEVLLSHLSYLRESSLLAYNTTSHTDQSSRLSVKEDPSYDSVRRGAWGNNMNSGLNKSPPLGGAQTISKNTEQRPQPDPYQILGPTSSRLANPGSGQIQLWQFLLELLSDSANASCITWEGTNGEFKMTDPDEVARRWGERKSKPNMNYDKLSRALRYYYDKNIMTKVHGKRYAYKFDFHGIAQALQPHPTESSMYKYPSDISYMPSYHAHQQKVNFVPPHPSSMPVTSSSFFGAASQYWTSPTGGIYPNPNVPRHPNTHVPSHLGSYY
Conditions: protein: recombinant; tags: N-terminal GST; dsDNA, one strand shown. The essentials: (§1)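 In yeast, human transcription factors were expressed with a GST fusion, then pulled down on glutathione beads and given DNA barcodes. Pooled with a tag-only sample, they were exposed to 200 nmole of a 16-mer random double-stranded DNA library (Tris/NaCl/DTT/glycerol buffer, room temperature, 30 min), washed, crosslinked with 0.1% formaldehyde, proximity-ligated using BsaI/T4 ligase for 1 h at 37 °C, PCR-amplified and read on an Illumina NextSeq500. Each hexamer's frequency of reads for a factor, divided by the matching frequency for the tag-only sample, gives the binding signal.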

For assay [2], the target named is T2, ELK1 (Homo sapiens, UniProt P19419 1-428).
T2 sequence: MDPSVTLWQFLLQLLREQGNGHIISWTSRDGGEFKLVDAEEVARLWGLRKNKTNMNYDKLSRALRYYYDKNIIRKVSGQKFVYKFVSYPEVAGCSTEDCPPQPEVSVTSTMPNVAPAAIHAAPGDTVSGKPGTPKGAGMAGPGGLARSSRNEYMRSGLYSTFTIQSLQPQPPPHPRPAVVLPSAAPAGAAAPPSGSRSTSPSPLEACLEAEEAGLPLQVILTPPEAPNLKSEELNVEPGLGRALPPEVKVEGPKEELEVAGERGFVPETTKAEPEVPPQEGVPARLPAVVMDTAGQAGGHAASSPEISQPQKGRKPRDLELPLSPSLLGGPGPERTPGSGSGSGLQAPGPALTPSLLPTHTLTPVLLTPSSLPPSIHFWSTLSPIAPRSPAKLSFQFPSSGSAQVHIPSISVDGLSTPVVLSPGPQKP
Conditions: protein: recombinant; tags: N-terminal GST; dsDNA, one strand shown. A digest of the protocol: as §1

Assay [3] deals with T3, GABPA (Homo sapiens, UniProt Q06546 1-454).
T3 sequence: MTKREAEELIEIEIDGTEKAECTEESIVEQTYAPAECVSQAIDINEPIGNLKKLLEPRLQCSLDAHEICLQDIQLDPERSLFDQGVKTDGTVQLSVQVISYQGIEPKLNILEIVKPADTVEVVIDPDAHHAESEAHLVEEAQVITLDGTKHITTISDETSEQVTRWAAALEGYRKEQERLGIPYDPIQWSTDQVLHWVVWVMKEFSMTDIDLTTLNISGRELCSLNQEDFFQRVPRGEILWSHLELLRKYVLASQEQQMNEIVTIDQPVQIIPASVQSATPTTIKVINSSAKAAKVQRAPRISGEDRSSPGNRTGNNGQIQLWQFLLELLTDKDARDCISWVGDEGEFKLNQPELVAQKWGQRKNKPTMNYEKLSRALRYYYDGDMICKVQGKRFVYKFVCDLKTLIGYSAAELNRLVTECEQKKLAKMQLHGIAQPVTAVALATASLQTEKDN
The conditions noted are these: protein: recombinant; tags: N-terminal GST; dsDNA, one strand shown. A digest of the protocol:
as §1

Assay [4] deals with T4, ERG (Homo sapiens, UniProt P11308 1-479).
T4 sequence: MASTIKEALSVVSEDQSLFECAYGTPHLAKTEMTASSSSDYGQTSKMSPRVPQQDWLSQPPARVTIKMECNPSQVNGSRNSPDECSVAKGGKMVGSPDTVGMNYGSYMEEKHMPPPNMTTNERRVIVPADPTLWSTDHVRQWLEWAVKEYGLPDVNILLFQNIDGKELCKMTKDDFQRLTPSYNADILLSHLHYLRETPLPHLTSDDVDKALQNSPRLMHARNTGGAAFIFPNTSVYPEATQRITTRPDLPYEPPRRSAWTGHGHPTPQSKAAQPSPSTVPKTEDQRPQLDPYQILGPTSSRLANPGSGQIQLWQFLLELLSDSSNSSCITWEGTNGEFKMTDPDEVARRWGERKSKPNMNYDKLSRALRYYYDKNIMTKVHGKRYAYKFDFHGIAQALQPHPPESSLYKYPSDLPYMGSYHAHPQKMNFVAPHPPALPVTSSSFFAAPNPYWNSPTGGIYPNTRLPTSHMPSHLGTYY
The conditions noted are these: protein: recombinant; tags: N-terminal GST; dsDNA, one strand shown. The essentials:
as §1

The target in assay [5] is ELF1 (Homo sapiens, UniProt P32519 1-619). Conditions: protein: recombinant; tags: N-terminal GST; dsDNA, one strand shown. A digest of the protocol: as §1
Chain of ELF1 (P32519 whole entry): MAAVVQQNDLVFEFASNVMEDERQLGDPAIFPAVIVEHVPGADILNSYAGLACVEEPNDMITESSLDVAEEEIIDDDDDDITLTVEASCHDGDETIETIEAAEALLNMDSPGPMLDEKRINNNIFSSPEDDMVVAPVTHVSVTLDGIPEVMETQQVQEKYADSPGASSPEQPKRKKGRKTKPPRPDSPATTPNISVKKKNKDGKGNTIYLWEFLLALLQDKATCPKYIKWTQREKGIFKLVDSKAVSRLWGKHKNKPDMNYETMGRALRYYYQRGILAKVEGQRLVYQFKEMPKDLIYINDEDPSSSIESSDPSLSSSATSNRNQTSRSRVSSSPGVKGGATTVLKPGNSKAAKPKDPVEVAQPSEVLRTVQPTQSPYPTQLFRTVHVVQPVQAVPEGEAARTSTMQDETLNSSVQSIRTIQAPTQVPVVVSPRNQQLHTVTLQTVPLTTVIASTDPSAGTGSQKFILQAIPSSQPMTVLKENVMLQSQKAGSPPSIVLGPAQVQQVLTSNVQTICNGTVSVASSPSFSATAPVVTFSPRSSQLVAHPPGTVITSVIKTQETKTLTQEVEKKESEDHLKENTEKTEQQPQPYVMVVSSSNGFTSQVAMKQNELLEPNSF
The target of assay [6] is T5, EHF (Homo sapiens, UniProt Q9NZC4 1-300).
T5 sequence: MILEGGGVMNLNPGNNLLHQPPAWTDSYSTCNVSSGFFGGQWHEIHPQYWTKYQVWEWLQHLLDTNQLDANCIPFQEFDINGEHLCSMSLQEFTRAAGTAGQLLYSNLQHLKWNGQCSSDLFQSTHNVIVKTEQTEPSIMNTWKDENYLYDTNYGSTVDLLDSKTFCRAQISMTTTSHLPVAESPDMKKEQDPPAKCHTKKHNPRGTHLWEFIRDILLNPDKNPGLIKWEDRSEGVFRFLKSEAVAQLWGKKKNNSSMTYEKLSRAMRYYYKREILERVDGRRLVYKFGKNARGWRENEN
The conditions noted are these: protein: recombinant; tags: N-terminal GST; dsDNA, one strand shown. A digest of the protocol: as §1

Assay [7] addresses SPI1 (Homo sapiens, UniProt P17947 1-270). The conditions noted are these: protein: recombinant; tags: N-terminal GST; dsDNA, one strand shown. The essentials:
as §1

In assay [8] the target is SPIB (Homo sapiens, UniProt Q01892 1-262). Conditions: protein: recombinant; tags: N-terminal GST; dsDNA, one strand shown. A digest of the protocol: as §1
Chain of SPIB (Q01892 whole entry): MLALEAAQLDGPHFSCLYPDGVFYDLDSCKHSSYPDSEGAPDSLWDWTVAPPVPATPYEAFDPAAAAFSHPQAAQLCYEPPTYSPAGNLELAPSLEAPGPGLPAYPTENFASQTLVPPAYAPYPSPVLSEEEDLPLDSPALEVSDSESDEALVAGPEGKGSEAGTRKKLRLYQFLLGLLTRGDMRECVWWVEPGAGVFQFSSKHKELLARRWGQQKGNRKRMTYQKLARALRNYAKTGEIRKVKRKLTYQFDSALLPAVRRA
The target of assay [9] is T6, ELK3 (Homo sapiens, UniProt P41970 1-407).
T6 sequence: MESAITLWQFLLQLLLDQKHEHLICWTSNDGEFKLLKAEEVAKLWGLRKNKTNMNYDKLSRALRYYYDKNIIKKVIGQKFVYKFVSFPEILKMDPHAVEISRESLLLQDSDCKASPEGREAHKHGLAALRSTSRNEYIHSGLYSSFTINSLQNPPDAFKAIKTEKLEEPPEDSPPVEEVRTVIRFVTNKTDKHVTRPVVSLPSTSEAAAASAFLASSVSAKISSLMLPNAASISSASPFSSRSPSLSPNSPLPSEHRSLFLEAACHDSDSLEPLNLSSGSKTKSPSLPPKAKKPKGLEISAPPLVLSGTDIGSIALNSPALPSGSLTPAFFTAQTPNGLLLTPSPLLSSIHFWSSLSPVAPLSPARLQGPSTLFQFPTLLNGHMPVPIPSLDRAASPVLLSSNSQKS
The conditions noted are these: protein: recombinant; tags: N-terminal GST; dsDNA, one strand shown. A digest of the protocol:
as §1

The target of assay [10] is T7, FEV (Homo sapiens, UniProt Q99581 1-238).
T7 sequence: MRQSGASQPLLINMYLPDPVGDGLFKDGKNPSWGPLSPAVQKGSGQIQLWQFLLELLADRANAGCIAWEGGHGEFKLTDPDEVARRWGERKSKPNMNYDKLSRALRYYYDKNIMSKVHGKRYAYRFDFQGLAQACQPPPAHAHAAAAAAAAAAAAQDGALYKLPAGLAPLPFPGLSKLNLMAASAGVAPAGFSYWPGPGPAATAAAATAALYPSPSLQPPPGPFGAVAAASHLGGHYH
Conditions: protein: recombinant; tags: N-terminal GST; dsDNA, one strand shown. The essentials: as §1

Assay [11] has as its target ETV5 (Homo sapiens, UniProt P41161 1-510). The conditions noted are these: protein: recombinant; tags: N-terminal GST; dsDNA, one strand shown. A digest of the protocol: as §1
Assay [12] has as its target HSF1 (Homo sapiens, UniProt Q00613 1-529). Conditions: protein: recombinant; tags: N-terminal GST; chain copies: 3; dsDNA, one strand shown. A digest of the protocol:
as §1

For assay [13], the target named is T8, SPIC (Homo sapiens, UniProt Q8N5J4 1-248).
T8 sequence: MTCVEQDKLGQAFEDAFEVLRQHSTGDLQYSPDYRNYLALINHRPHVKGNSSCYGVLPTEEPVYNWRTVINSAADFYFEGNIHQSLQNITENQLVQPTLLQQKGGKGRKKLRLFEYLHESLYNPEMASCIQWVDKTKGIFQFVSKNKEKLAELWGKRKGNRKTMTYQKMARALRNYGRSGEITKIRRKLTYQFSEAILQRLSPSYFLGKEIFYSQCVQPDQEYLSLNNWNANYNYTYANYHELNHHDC
Conditions: protein: recombinant; tags: N-terminal GST; dsDNA, one strand shown. A digest of the protocol: as §1

Assay [14] concerns the target ELF4 (Homo sapiens, UniProt Q99607 1-663). Conditions: protein: recombinant; tags: N-terminal GST; dsDNA, one strand shown. The essentials: as §1
For assay [15], the target named is T9, ELK4 (Homo sapiens, UniProt P28324-2 1-405).
T9 sequence: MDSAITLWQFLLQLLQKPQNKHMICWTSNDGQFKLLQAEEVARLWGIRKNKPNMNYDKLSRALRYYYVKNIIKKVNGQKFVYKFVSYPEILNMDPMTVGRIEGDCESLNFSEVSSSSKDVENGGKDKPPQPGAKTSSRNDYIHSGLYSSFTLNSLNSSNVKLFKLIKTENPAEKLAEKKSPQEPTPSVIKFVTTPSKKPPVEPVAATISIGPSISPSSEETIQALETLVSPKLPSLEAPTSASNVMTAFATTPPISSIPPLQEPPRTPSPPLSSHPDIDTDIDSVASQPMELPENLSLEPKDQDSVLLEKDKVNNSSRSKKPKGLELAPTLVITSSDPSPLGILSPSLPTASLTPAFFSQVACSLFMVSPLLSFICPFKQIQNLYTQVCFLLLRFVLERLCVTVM
The conditions noted are these: protein: recombinant; tags: N-terminal GST; dsDNA, one strand shown. A digest of the protocol:
as §1

The target in assay [16] is T10, ETV2 (Homo sapiens, UniProt O00321 1-342).
T10 sequence: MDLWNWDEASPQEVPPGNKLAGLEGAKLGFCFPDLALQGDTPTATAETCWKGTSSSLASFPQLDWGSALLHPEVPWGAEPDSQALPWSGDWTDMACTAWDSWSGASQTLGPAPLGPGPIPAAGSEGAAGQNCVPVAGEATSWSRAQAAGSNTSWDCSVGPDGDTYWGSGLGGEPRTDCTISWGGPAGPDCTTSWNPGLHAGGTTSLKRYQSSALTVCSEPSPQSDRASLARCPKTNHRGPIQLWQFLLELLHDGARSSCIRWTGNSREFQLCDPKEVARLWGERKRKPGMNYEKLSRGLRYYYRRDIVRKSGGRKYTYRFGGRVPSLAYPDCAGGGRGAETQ
Conditions: protein: recombinant; tags: N-terminal GST; dsDNA, one strand shown. The essentials:
as §1

Assay [17] concerns the target T11, ELF3 (Homo sapiens, UniProt P78545 1-371).
T11 sequence: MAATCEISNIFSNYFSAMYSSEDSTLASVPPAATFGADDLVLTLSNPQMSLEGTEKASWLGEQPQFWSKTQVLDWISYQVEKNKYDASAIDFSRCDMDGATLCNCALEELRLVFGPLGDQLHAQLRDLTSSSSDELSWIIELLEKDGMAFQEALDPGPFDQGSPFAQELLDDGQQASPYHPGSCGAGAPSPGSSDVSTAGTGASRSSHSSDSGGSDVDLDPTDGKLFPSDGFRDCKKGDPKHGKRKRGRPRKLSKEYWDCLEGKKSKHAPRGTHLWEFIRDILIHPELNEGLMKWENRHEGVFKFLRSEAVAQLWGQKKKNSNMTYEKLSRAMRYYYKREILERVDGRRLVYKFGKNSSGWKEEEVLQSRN
The conditions noted are these: protein: recombinant; tags: N-terminal GST; dsDNA, one strand shown. The essentials: as §1

Assay [18] deals with CRX (Homo sapiens, UniProt O43186 1-299). The conditions noted are these: protein: recombinant; tags: N-terminal GST; dsDNA, one strand shown. The essentials: as §1
Chain of CRX (O43186 whole entry): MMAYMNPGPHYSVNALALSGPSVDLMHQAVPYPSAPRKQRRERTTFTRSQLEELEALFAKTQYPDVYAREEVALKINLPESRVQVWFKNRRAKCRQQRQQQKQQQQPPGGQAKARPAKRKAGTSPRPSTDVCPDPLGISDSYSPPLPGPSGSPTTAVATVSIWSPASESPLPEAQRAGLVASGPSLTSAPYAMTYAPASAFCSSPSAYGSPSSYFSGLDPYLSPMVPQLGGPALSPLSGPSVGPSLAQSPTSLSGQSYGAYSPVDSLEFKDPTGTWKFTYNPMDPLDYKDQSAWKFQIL
Assay [19] has as its target ETV1 (Homo sapiens, UniProt P50549 1-477). The conditions noted are these: protein: recombinant; tags: N-terminal GST; dsDNA, one strand shown. A digest of the protocol:
as §1

Chain of ETV1 (P50549 whole entry): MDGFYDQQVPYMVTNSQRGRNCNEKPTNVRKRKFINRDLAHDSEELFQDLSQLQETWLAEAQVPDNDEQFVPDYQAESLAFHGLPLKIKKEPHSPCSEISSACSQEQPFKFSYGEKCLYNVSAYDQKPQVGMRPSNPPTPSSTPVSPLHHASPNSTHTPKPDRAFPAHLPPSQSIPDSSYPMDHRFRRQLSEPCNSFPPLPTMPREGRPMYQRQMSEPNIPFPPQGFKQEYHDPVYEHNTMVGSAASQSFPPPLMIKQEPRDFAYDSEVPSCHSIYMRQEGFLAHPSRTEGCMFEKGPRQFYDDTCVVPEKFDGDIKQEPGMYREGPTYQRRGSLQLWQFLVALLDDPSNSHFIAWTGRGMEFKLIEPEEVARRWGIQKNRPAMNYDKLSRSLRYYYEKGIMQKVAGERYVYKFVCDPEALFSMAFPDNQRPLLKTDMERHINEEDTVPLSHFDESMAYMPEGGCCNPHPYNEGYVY
Chain of ETV5 (P41161 whole entry): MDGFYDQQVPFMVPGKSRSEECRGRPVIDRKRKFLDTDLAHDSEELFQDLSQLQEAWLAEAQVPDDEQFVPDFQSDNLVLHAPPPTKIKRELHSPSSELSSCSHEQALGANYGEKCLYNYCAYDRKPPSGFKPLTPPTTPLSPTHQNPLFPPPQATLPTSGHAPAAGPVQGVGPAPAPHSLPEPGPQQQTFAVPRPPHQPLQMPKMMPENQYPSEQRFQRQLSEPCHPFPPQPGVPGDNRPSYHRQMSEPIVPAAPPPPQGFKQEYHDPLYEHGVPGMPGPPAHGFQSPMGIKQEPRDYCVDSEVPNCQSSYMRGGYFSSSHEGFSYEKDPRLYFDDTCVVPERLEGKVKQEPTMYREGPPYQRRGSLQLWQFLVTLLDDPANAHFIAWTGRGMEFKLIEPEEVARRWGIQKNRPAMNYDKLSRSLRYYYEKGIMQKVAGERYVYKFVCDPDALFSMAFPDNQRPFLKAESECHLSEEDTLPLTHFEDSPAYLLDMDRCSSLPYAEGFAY
Chain of HSF1 (Q00613 whole entry): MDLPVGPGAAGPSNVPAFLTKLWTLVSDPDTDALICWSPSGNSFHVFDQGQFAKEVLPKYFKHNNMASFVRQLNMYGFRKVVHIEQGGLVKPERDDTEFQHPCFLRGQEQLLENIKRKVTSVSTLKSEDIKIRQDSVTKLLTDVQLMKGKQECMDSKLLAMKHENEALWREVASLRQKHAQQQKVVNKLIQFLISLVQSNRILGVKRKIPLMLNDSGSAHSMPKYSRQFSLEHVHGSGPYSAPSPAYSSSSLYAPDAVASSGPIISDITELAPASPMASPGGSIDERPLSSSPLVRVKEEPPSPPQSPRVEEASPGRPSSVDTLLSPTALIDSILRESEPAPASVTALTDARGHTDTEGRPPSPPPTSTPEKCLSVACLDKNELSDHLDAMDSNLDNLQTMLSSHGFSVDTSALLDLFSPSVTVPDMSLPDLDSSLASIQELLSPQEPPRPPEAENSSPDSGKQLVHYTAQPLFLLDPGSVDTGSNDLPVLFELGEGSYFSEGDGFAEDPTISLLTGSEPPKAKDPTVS
Chain of ELF4 (Q99607 whole entry): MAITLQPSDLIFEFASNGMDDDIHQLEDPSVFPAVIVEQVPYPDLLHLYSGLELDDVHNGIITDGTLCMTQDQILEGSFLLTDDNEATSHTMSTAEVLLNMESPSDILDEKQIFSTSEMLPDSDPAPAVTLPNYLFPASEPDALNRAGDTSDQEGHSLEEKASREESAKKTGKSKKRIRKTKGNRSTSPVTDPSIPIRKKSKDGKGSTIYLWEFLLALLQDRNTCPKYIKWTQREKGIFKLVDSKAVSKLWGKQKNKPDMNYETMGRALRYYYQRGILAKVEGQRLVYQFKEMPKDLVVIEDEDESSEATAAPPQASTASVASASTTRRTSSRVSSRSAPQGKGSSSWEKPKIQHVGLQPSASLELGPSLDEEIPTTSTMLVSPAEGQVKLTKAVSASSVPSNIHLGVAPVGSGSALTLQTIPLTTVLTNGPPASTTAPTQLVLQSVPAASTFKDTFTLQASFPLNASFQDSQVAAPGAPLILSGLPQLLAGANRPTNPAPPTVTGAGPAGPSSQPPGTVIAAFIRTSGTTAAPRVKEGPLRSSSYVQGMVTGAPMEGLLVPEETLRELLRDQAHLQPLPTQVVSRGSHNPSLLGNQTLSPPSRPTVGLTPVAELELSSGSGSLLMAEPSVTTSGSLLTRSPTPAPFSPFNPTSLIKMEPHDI

With TAGGGT, the binding signal in [1] is 1.04 fold enrichment (6-mer frequency, TF over GST control); in assay [2], 1.03 fold enrichment (6-mer frequency, TF over GST control); in assay [3], 1.11 fold enrichment (6-mer frequency, TF over GST control); in assay [4], 1.03 fold enrichment (6-mer frequency, TF over GST control); in [5], 1.16 fold enrichment (6-mer frequency, TF over GST control); in assay [6] it was 1.09 fold enrichment (6-mer frequency, TF over GST control). In addition, the binding signal was 1.13 fold enrichment (6-mer frequency, TF over GST control) in assay [7]; 1.1 fold enrichment (6-mer frequency, TF over GST control) in [8]; 1.04 fold enrichment (6-mer frequency, TF over GST control) in assay [9]; 1.07 fold enrichment (6-mer frequency, TF over GST control) in assay [10]; 1.08 fold enrichment (6-mer frequency, TF over GST control) in assay [11]; 1.06 fold enrichment (6-mer frequency, TF over GST control) in [12]. Further, the binding signal was 1.11 fold enrichment (6-mer frequency, TF over GST control) in assay [13]; 1.09 fold enrichment (6-mer frequency, TF over GST control) in assay [14]; 1.22 fold enrichment (6-mer frequency, TF over GST control) in [15]; 1.16 fold enrichment (6-mer frequency, TF over GST control) in assay [16]; 1.1 fold enrichment (6-mer frequency, TF over GST control) in [17]; 1.2 fold enrichment (6-mer frequency, TF over GST control) in [18]. Besides, the binding signal in [19] was 1.01 fold enrichment (6-mer frequency, TF over GST control).
